Screens: PubChem, Broad Institute
Sampled rows, rich in hits. Any-hit rate of the full collection: about 3.1%.
FGF22 binding = binders of human FGF22 protein, primary screen, FGF22 synaptogenesis inhibitor project, biophysical, thermal shift, single point; activity (Tm shift, normalised), % at 9.99 µM; AID 651658, 2012; Fibroblast growth factor 22 (Homo sapiens), Q9HCT0; 340,000 tested, 1.5% active; recombinant FGF22 thermal shift, SYPRO orange fluorescence; percent of sucrose octasulfate shift, DMSO zero;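 active = mean Tm shift, scaled 0 neutral to 100 positive control, at about 1.3% or above, every replicate too, limit read from the data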
ERAP1 HTS inh = human ERAP1 aminopeptidase inhibitors, primary screen, biochemical, single point, plate reader. recombinant ERAP1, Leu-AMC fluorescence, 60 min. inhibition, % at 10.7 µM. 340,000 tested, 0.15% active;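 active = mean replicate inhibition of at least 30%, or all replicates individually reaching that 30% level; inactive = mean below 30% and not every replicate reaching it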
Casp6 inh = human caspase-6 inhibitors, primary screen, biochemical, VEID-R110 fluorescence, single point, set 2. purified caspase-6, Z-VEID-R110 cleavage fluorescence. inhibition, % at 12.5 µM. 350,000 tested, 0.53% active;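 active = mean inhibition across replicates at least about 35%, with every replicate also reaching that limit, limit read from the data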
SIRT5 block = SIRT5 desuccinylase inhibitors, primary screen, biochemical, fluorescence imaging, single point, set 5; NAD-dependent protein deacylase sirtuin-5, mitochondrial (Homo sapiens), Q9NXA8; Purified SirT5, succinyl-peptide AMC, trypsin-coupled fluorescence; inhibition, % at 15 µM; 330,000 tested, 1.1% active; AID 652115, 2013; in the data active = inhibition above about 15%
A number is an active result; – = inactive; · = not tested or not shown.

SMILES	FGF22 binding	ERAP1 HTS inh	Casp6 inh	SIRT5 block
Cc1c(C)c2ccc(OCC(=O)N3CCN(Cc4ccccc4)CC3)cc2oc1=O	–	–	–	–
COc1ccc2c3c1OC1C(O)C=CC4C(C2)[N+](C)(C)CCC341 (stereo unspecified)	–	58	–	–
N#Cc1cccc(-c2ccc([C@@H]3[C@@H](CO)N4CCCCN(C(=O)Cc5cccnc5)C[C@H]34)cc2)c1	–	·	·	–
CC1=NCCc2c1[nH]c1cc(O)ccc21	–	53	–	–
CCC(CC)NCc1c[nH]c2ccccc12	43	–	–	–
CCCCn1nnnc1C(CCSC)N1CCC(n2c(=O)[nH]c3ccccc32)CC1 (stereo unspecified)	–	–	50	–
O=C(NN=Cc1ccc(N(CCCl)CCCl)cc1)c1cc(=O)[nH]c(=O)[nH]1	44	–	–	·
O=C(O)[C@@H]1[C@@H](CO)[C@@H]2Cn3c(ccc(-c4ccccc4)c3=O)[C@H]1N2CC1CCCCC1	–	–	–	–
Cc1ccsc1C(=O)C1CCCN(Cc2cnc(N3CCCC3)s2)C1 (stereo unspecified)	44	–	–	–
O=C(Cc1ccccn1)N1CCCCN2[C@H](C1)[C@@H](c1ccc(Br)cc1)[C@@H]2CO	–	–	–	–
CCOc1cccc(N2C(=O)/C(=C/c3ccco3)C(=O)NC2=S)c1	–	–	87	36
O=C(COc1ccc(Cl)cc1)N1CCN(Cc2ccccc2)CC1	–	–	–	16
O=C(Cc1ccccc1)N1CCCCN2[C@H](C1)[C@H](c1ccc(C#Cc3ccccc3)cc1)[C@@H]2CO	–	–	–	–
COc1ccc(CNCC(=O)N2CCC3(CC2)OCCO3)cc1	–	–	–	–
O=C(NN=Cc1ccc(N(CCCl)CCCl)cc1)C(=O)c1c[nH]c2ccccc12	–	–	–	–
COc1cc(CN2CCN(C(=O)Cc3ccccc3)CC2)cc(OC)c1OC	–	–	–	15
CCc1ccc2nc(N3CCC(C(=O)N4CCC5(CC4)OCCO5)CC3)sc2c1	–	–	–	30
O=C(Cc1ccccc1)N1CC2(C1)[C@@H](c1ccccc1)[C@@H](CO)N2Cc1cccc(F)c1	–	–	–	–
COc1ccc2c3c([nH]c2c1)C(C)=NCC3	–	–	–	–
CC=Cc1ccc2n(c1=O)C[C@@H]1[C@@H](CO)[C@H](C(=O)N(C)C)[C@H]2N1C (mixture of isomers)	–	–	–	–
C[CH2][Hg][S]c1ccccc1C(=O)O	–	–	49	–
COc1ccc(-n2c(/C=C/c3ccc4c(c3)OCO4)nc3ccccc3c2=O)cc1	–	–	–	32
FC(F)(F)c1cccc(NC2=NCCS2)c1	44	–	–	·
O=C1NC(=S)N(c2ccccc2)C(=O)/C1=C/c1ccco1	–	–	95	38
COc1ccc2c(c1)C(c1ccc(N(CCCl)CCCl)cc1)=NCC2	–	–	–	–
SMILES	FGF22 binding	ERAP1 HTS inh	Casp6 inh	SIRT5 block
CCCN(CCC)CCc1c[nH]c2ccccc12	–	–	–	·
O=C1CCN(C(=O)Cc2ccccc2[N+](=O)[O-])CC1	44	–	·	–
Cn1cccc1/C=C1\C(=O)NC(=O)N(Cc2ccccc2Cl)C1=O	44	–	–	–
COc1ccc(-n2c(/C=C/c3ccc(O)cc3)nc3ccccc3c2=O)cc1	–	–	–	–
CCN1[C@@H]2Cn3c(ccc(-c4cccc(OC)c4)c3=O)[C@H]1[C@@H](C(=O)OC)[C@@H]2CO	–	–	–	–
O=[N+]([O-])c1ccccc1CCl	–	–	–	·
COC(=O)C1=C(c2cccc(OCc3ccccc3)c2)C[C@@H]2CC[C@H]1N2C(=O)NCCCOC(C)C	–	–	–	27
C[C@@H]1CN([C@H](C)CO)C(=O)c2c(c3ccccc3n2C)-c2ccccc2CO[C@H]1CN(C)C(=O)Oc1ccccc1	–	–	–	–
CN1CC[C@]23c4c5ccc(O)c4OC2[C@H](O)C=CC3[C@H]1C5 (stereo partly specified)	–	–	–	·
O=C(Cc1ccccc1)N1CCCCN2[C@H](CO)[C@@H](c3ccc(-c4ccccc4)cc3)[C@@H]2C1	–	·	·	–
COc1ccc(N2C(=O)C(=O)N(c3ccc(OC)cc3)P2(=O)N(CCCl)CCCl)cc1	43	–	–	·
CSC(=Nc1ccccc1)c1c(O)n(C)c(=O)n(C)c1=O	·	–	–	19
